Measurements reported in PubChem BioAssay.
Activity calls are given as the source filed them.

Assays:
[1] = A549 cell viability effects, profiling panel, calcein-AM fluorescence, 48 h, basal (AID 1162); conditions: higher = more signal; note: test concentration not given here
[2] = adipocyte viability effects, profiling panel, cell-based, 3T3-L1 adipocytes, calcein-AM fluorescence, 48 h, basal (AID 1163); conditions: 3T3-L1 adipocytes viability, higher = more signal; note: test concentration not given here
[3] = HepG2 cell viability effects, profiling panel, calcein-AM fluorescence, 48 h, basal (AID 1164); conditions: higher = more signal; note: test concentration not given here
[4] = MM1S cell viability effects, profiling panel, calcein-AM fluorescence, 48 h, basal (AID 1165); conditions: higher = more signal;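 note: viability of MM1S multiple myeloma cells under basal unstimulated conditions; test concentration not given here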
[5] = basal RPMI8226 viability, no added stimulus, profiling panel, cell-based, calcein-AM fluorescence, 48 h, PK04 Diversity Set (AID 1166); conditions: RPMI8226 myeloma viability, higher = more signal;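 note: cells grown under basal conditions without added stimulus; test concentration not given here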
[6] = basal HepG2 mitochondrial membrane potential changes, profiling panel, cell-based, JC-1 fluorescence, 24 h, 100 nL compound (AID 1167); conditions: higher = more signal; note: test concentration not given here
[7] = basal 3T3-L1 adipocyte mitochondrial potential changes, profiling panel, cell-based, JC-1 fluorescence, 3T3-L1 adipocytes, 24 h, 100 nL compound (AID 1168); conditions: JC-1 mitochondrial fluorescence, higher = more signal, called active from +8 up or from −8 down; note: test concentration not given here
[8] = basal RPMI8226 mitochondrial membrane potential changes, profiling panel, cell-based, JC-1 fluorescence, 24 h, 100 nL compound (AID 1169); conditions: RPMI8226 myeloma, JC-1 mitochondrial potential fluorescence, higher = more signal; note: test concentration not given here
[9] = basal MM1S mitochondrial membrane potential changes, profiling panel, cell-based, JC-1 fluorescence, 24 h, 100 nL compound (AID 1170); conditions: higher = more signal; note: test concentration not given here
[10] = A549 lung cancer cell viability effects, profiling panel, resazurin fluorescence, 24 h, PK04 Diversity Set (AID 1171); conditions: higher = more signal, called active from +8 up or from −8 down; note: test concentration not given here
[11] = HepG2 liver cancer cell viability effects, profiling panel, resazurin fluorescence, 24 h, PK04 Diversity Set (AID 1172); conditions: higher = more signal; note: test concentration not given here
[12] = basal S. cerevisiae growth modulation, no modifier, primary screen, OD600, strain BY4716, 24 h, basal condition (AID 1173); conditions: OD600, 24 h, higher = more signal, called active from +8 up or from −8 down
[13] = MM1S myeloma cell viability, profiling panel, resazurin fluorescence, basal, 24 h, PK04 Diversity Set (AID 1174); conditions: higher = more signal, called active from +8 up or from −8 down;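 note: MM1S multiple myeloma cell line; test concentration not given here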
[14] = target: Dihydroorotate dehydrogenase (quinone), mitochondrial (Plasmodium falciparum (isolate 3D7)) (UniProt Q08210); experiment: PfDHODH enzyme inhibitors, primary screen, biochemical, C-terminal His tag, absorbance 600 nm (AID 1175); conditions: DCIP absorbance 600 nm, higher = more signal, called active from +8 up or from −8 down;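 note: recombinant parasite enzyme with a five histidine tag at its C terminus; test concentration not given here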
Dihydroorotate dehydrogenase (quinone), mitochondrial (Plasmodium falciparum (isolate 3D7)), sequence (Q08210 whole entry, looked up): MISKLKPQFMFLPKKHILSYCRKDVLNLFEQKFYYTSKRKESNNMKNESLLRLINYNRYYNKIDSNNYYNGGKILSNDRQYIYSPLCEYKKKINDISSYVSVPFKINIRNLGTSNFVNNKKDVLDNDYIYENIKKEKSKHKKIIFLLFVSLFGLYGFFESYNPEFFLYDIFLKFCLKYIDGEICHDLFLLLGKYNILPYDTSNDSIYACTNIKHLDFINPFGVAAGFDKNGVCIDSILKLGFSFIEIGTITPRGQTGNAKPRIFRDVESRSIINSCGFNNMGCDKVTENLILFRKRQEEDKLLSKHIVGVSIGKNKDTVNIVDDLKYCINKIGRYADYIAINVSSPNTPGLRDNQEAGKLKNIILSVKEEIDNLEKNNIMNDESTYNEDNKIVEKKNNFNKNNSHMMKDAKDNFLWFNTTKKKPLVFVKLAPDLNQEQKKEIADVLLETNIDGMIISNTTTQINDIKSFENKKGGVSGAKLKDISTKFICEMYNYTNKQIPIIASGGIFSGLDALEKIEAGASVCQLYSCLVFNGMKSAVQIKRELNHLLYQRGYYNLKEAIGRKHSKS

[15] = S. cerevisiae RM11-1a growth modifiers, primary screen, strain RM11-1a, OD600, basal, 24 h (AID 1177); conditions: OD600, 24 h, higher = more signal, called active from +8 up or from −8 down;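 note: cultures grown under basal conditions with no added stressor; test concentration not given here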
[16] = E. coli acrAB mutant growth effects, primary screen, E. coli filamentation inducers, strain DRC39, OD650, 24 h (AID 1178); conditions: higher = more signal, called active from +8 up or from −8 down;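 note: growth measured as culture turbidity by optical density at 650 nm; test concentration not given here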
[17] = E. coli acrAB mutant growth effects, primary screen, E. coli filamentation inducers, strain DRC39, OD650, 48 h (AID 1179);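 note: screen aims at cell division blockers that make cells filament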; conditions: E. coli DRC39 delta-acrAB growth, higher = more signal, called active from +8 up or from −8 down
[18] = RPMI8226 myeloma cell viability, profiling panel, resazurin fluorescence, basal, 24 h, PK04 Diversity Set (AID 1180); conditions: higher = more signal;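 note: RPMI8826 multiple myeloma cell line at 5000 cells per well; test concentration not given here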
[19] = target: E3 ubiquitin-protein ligase XIAP (Homo sapiens) (UniProt P98170); experiment: XIAP binders, primary screen, biophysical, small-molecule microarray, fluorescence 635 nm (AID 1181); conditions: small-molecule microarray binding, higher = more signal;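 note: score merges 667 nm emission and signal to noise over triplicate slides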
E3 ubiquitin-protein ligase XIAP (Homo sapiens), sequence (P98170 whole entry, looked up): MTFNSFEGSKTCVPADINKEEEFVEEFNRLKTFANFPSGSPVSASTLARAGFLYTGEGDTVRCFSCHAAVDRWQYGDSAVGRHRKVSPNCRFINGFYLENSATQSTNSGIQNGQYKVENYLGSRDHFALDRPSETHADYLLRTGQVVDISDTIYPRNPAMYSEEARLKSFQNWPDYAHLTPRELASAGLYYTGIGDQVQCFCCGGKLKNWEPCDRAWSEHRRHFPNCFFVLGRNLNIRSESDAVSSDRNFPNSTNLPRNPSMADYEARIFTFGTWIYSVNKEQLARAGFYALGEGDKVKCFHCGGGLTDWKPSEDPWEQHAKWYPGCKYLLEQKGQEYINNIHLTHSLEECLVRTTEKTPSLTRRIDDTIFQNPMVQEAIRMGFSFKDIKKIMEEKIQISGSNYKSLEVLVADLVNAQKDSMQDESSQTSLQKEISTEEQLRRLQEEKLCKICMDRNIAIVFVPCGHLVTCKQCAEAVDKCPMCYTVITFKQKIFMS

Q: With `CC(C)[Si]1(C(C)C)OCc2cc(C3CC3)nc(-c3ccccc3)c21` as the molecule, how does the z-score [1] read?
A: 0.0145

Q: What about the z-score [2] of the same molecule?
A: 1.06

Q: What about the z-score [3] of the same molecule?
A: -0.899

Q: What about the z-score [4] of the same molecule?
A: -0.319

Q: And the z-score [5]?
A: -1.54

Q: And the z-score [6]?
A: -0.012

Q: What about the z-score [7] of the same molecule?
A: 1.6 (inactive)

Q: What about the z-score [8] of the same molecule?
A: -0.373

Q: And the z-score [9]?
A: 0.542

Q: And the z-score [10]?
A: 1 (inactive)

Q: What about the z-score [11] of the same molecule?
A: 0.883

Q: And the z-score [12]?
A: -1.53 (inactive)

Q: What about the z-score [13] of the same molecule?
A: 0.972 (inactive)

Q: What about the composite z-score [14] of the same molecule?
A: 0.135 (inactive)

Q: What about the z-score [15] of the same molecule?
A: -1.75 (inactive)

Q: And the z-score [16]?
A: 1.39 (inactive)

Q: What about the z-score [17] of the same molecule?
A: 0.656 (inactive)

Q: What about the z-score [18] of the same molecule?
A: 0.536

Q: And the composite z-score [19]?
A: 0.0399

Q: Which z-score [1] does the source give for `CCCNC(=O)[C@@H]1c2ccccc2C(=O)N(Cc2cc(F)cc(C(F)(F)F)c2)[C@H]1c1ccc(CO)cc1` here?
A: 1.68

Q: What about the z-score [2] of the same molecule?
A: 1.18

Q: What about the z-score [3] of the same molecule?
A: -0.0223

Q: What about the z-score [4] of the same molecule?
A: 0.168

Q: What about the z-score [5] of the same molecule?
A: 0.563

Q: And the z-score [6]?
A: 2.07

Q: What about the z-score [7] of the same molecule?
A: -0.31 (inactive)

Q: What about the z-score [8] of the same molecule?
A: 0.693

Q: And the z-score [9]?
A: 0.607

Q: And the z-score [10]?
A: 1.54 (inactive)

Q: And the z-score [11]?
A: 0.527

Q: What about the z-score [12] of the same molecule?
A: -1.69 (inactive)

Q: And the z-score [13]?
A: 0.919 (inactive)

Q: What about the composite z-score [14] of the same molecule?
A: -0.0769 (inactive)

Q: What about the z-score [15] of the same molecule?
A: -1.41 (inactive)

Q: And the z-score [16]?
A: 1.4 (inactive)

Q: What about the z-score [17] of the same molecule?
A: 0.576 (inactive)

Q: And the z-score [18]?
A: 1.72

Q: And the composite z-score [19]?
A: -0.129

Q: What does the source list for `COC(=O)C1=CC(c2ccc(CO)cc2)=CC(C2CC2)N(Cc2sc3ccccc3c2Cl)C=C1C(=O)OC` (stereo not drawn)?
A: z-score [1]: -0.905; z-score [2]: 1.77; z-score [3]: -0.651; z-score [4]: -2.62; z-score [5]: -4.22; z-score [6]: 1.72; z-score [7]: 0.982 (inactive); z-score [8]: -0.804; z-score [9]: -0.969; z-score [10]: -1.3 (inactive); z-score [11]: 0.0452; z-score [12]: -4.51 (inactive); z-score [13]: -2.01 (inactive); composite z-score [14]: -0.245 (inactive); z-score [15]: -0.844 (inactive); z-score [16]: -2.1 (inactive); z-score [17]: -1.67 (inactive); z-score [18]: -1.75; composite z-score [19]: 0.0909

Q: With `C=CCN(C(=O)C1N(c2ccc(CCO)cc2)C(=O)C2C(C(=O)O)C3C=CC21O3)C(C)(C)C` (stereo not drawn) as the molecule, how does the z-score [1] read?
A: 0.478

Q: And the z-score [2]?
A: 1.86

Q: And the z-score [3]?
A: 0.134

Q: And the z-score [4]?
A: 1.69

Q: What about the z-score [5] of the same molecule?
A: -0.265

Q: What about the z-score [6] of the same molecule?
A: 0.556

Q: And the z-score [7]?
A: 2.37 (inactive)

Q: And the z-score [8]?
A: 0.0149

Q: What about the z-score [9] of the same molecule?
A: 1.08

Q: And the z-score [10]?
A: -1.3 (inactive)

Q: What about the z-score [11] of the same molecule?
A: 0.43

Q: What about the z-score [12] of the same molecule?
A: -1.39 (inactive)

Q: What about the z-score [13] of the same molecule?
A: 1.06 (inactive)

Q: What about the composite z-score [14] of the same molecule?
A: -0.363 (inactive)

Q: And the z-score [15]?
A: -1.41 (inactive)

Q: And the z-score [16]?
A: 1.44 (inactive)

Q: What about the z-score [17] of the same molecule?
A: 0.94 (inactive)

Q: And the z-score [18]?
A: 0.327

Q: What about the composite z-score [19] of the same molecule?
A: -0.253

Q: For `CC(C)(C)OC(=O)CC[C@]1(C(=O)NCCN2CCOCC2)N=C(c2ccc(OCCCO)cc2)O[C@H]1c1ccccc1CN=[N+]=[N-]`, which z-score [1] is on record?
A: 0.327

Q: What about the z-score [2] of the same molecule?
A: 1.13

Q: And the z-score [3]?
A: 0.0133

Q: What about the z-score [4] of the same molecule?
A: 1.31

Q: What about the z-score [5] of the same molecule?
A: -0.722

Q: And the z-score [6]?
A: -0.131

Q: What about the z-score [7] of the same molecule?
A: 0.289 (inactive)

Q: And the z-score [8]?
A: -0.0354

Q: What about the z-score [9] of the same molecule?
A: 0.671

Q: What about the z-score [10] of the same molecule?
A: 0.619 (inactive)

Q: What about the z-score [11] of the same molecule?
A: -0.0646

Q: What about the z-score [12] of the same molecule?
A: -1.56 (inactive)

Q: What about the z-score [13] of the same molecule?
A: 1.07 (inactive)

Q: What about the composite z-score [14] of the same molecule?
A: -0.114 (inactive)

Q: What about the z-score [15] of the same molecule?
A: -1.36 (inactive)

Q: What about the z-score [16] of the same molecule?
A: 1.16 (inactive)

Q: What about the z-score [17] of the same molecule?
A: 0.277 (inactive)

Q: And the z-score [18]?
A: 1.38

Q: What about the composite z-score [19] of the same molecule?
A: 0.564

Q: Which results are given for `C[N+](C)(C)CCCC[C@@H]1NC(=O)[C@H]2C[C@@H](C(=O)NCc3ccc(F)cc3)[C@@H](c3cccc(OCCO)c3)N2C1=O`?
A: z-score [1]: 0.191; z-score [2]: 1.01; z-score [3]: -0.676; z-score [4]: -1.04; z-score [5]: 0.366; z-score [6]: 1.79; z-score [7]: 1.06 (inactive); z-score [8]: -0.397; z-score [9]: 0.392; z-score [10]: 0.656 (inactive); z-score [11]: 0.523; z-score [12]: -1.84 (inactive); z-score [13]: 1.33 (inactive); composite z-score [14]: -0.347 (inactive); z-score [15]: -1.62 (inactive); z-score [16]: 0.765 (inactive); z-score [17]: 0.604 (inactive); z-score [18]: -0.0523; composite z-score [19]: 0.245

Q: What does the source list for `[N-]=[N+]=NCc1ccccc1C[C@]1(C(N)=O)N=C(c2ccc(OCCCO)cc2)O[C@H]1c1ccccc1CN=[N+]=[N-]`?
A: z-score [1]: -0.633; z-score [2]: 1.76; z-score [3]: -1.35; z-score [4]: -2.19; z-score [5]: -3.71; z-score [6]: 1.89; z-score [7]: 0.575 (inactive); z-score [8]: -0.937; z-score [9]: -0.621; z-score [10]: -1.97 (inactive); z-score [11]: -0.668; z-score [12]: -3.26 (inactive); z-score [13]: -1.04 (inactive); composite z-score [14]: -2.42 (inactive); z-score [15]: -3.31 (inactive); z-score [16]: 2.63 (inactive); z-score [17]: 0.258 (inactive); z-score [18]: -1.46; composite z-score [19]: 0.0685
